tim10-1 inh = growth inhibitors of tim10-1 mutant yeast, primary screen, luminescence, uHTS | AID 463190, 2010 | inhibition, % at 20 µM | S. cerevisiae tim10-1 ts strain growth, BacTiter-Glo, 24 h | 330,000 tested, 2.2% active;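 active = inhibition of at least 40%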;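 also: mutant grown at 25 °C; 0% = DMSO wells with yeast and 100% = wells holding no yeast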
Mdm2-MdmX inh = inhibitors of human Mdm2-MdmX association, primary screen, cell-based, luminescence, split luciferase, SaOS-2, uHTS | SaOS-2 split-luciferase Mdm2/MdmX complementation | inhibition, % at 8 µM | 330,000 tested, 3% active | AID 485346, 2010;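 active = inhibition of at least 50% at 8 µM in the primary screen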
Target sequence (O15151 whole entry, looked up): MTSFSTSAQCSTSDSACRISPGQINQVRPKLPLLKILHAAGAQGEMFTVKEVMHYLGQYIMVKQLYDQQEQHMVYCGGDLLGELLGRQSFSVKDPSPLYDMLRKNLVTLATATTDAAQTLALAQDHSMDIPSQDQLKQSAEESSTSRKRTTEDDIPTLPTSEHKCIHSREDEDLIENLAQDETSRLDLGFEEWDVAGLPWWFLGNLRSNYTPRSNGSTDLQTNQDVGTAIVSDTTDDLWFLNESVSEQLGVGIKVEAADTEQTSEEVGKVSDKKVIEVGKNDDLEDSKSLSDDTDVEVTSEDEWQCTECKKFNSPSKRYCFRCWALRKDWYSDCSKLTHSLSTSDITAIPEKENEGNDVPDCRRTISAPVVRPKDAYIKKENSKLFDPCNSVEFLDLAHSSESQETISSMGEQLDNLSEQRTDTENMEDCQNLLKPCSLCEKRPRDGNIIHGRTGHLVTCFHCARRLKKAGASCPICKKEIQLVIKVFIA
Target sequence (Q00987 whole entry, looked up): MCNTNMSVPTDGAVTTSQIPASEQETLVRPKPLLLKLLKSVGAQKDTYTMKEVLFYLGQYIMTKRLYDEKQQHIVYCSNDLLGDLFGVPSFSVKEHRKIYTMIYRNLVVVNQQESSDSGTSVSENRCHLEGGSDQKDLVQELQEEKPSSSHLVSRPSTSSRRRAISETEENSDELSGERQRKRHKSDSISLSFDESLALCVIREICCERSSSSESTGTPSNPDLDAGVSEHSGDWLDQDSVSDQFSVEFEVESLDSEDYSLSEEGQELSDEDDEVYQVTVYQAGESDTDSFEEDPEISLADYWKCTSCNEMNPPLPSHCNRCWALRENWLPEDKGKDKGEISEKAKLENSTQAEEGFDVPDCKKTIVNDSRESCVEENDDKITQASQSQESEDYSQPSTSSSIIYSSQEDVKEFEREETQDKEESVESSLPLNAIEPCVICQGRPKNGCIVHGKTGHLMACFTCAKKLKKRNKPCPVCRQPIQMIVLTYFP
tim23-1 inh = growth inhibitors of tim23-1 mutant yeast, primary screen, luminescence, uHTS | S. cerevisiae tim23-1 growth, BacTiter-Glo luminescence, 24 h | inhibition, % at 20 µM | 330,000 tested, 1.3% active | AID 463212, 2010;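 active = growth inhibition of the mutant yeast at or above 50%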;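 also: temperature-sensitive mutant grown at 25 °C; plate controls were DMSO-treated mutant yeast for no effect and medium wells lacking yeast for full effect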
MPTP block = mitochondrial permeability transition pore inhibitors, primary screen, biochemical, isolated mouse mitochondria, absorbance; Ca2+ swelling absorbance, 30 min; inhibition, % at 10 µM; 360,000 tested, 1.4% active; AID 602449, 2012;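 active = inhibition of 50% or more, scaled per plate between neutral and stimulator controls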;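 also: 0% = DMSO wells given calcium and 100% = 1 mM EGTA wells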
TIM10 inh = growth inhibitors of isogenic TIM10 control yeast, primary screen, counter-screen for tim10-1 yeast inhibitor project, luminescence, uHTS; S. cerevisiae TIM10 strain growth, BacTiter-Glo luminescence, 24 h; AID 463195, 2010; 330,000 tested, 1.4% active; inhibition, % at 10 µM;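 active = inhibition of 40% or more at the single tested concentration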;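 also: wild-type TIM10 isogenic control strain grown at permissive 25 °C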
Rh123 counter = fluorescence retest of MPTP screen hits in isolated mitochondria, single concentration; shares compounds with MPTP block; membrane potential, Rhodamine 123 fluorescence; inhibition, % at 10 µM; 5,000 tested, 78% active; AID 624504, 2012; in the data active = inhibition above about 22%;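 also: 0% = DMSO vehicle and 100% = positive control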
MPTP swell DR = mitochondrial permeability transition pore inhibitors, dose response, biochemical, absorbance, uHTS hits | shares compounds with MPTP block | isolated mitochondria swelling | IC50, µM | 780 tested, 58% active; in the data active = IC50 below about 20 µM
MPTP counter DR = fluorescent counter-screen in isolated mitochondria, dose response, counter-screen for MPTP inhibitor project, biochemical, fluorescence, uHTS hits | 780 tested, 49% active | AID 651564, 2012 | shares compounds with MPTP block | IC50, µM | isolated mitochondria counterscreen, fluorescence read-out; in the data active = IC50 below about 80 µM
* = called active by the depositor; · = not tested or not shown. Rows were chosen to be rich in hits. Some 6.3% of all compounds tested hit in one or more screens of this group.

SMILES	tim10-1 inh	Mdm2-MdmX inh	tim23-1 inh	MPTP block	TIM10 inh	Rh123 counter	others
CS(=O)(=O)C1=NSC2=NC(=O)/C(=C\c3cccn3-c3ccc(Cl)cc3)C(=N)N21	·	·	·	96*	·	61*
Clc1ccc2c(NCc3ccccc3)ccnc2c1	-7	45	1	88*	-24	83*
O=C(c1ccccc1)N1CCC(c2nc(-c3ccc(S(=O)(=O)NCC4CCCO4)cc3)no2)CC1 (configuration not stated)	8	20	7	53*	-4	62*
CCC(=O)N1CCC(C)(C(=O)Nc2ccc3c(c2)OCO3)C1 (configuration not stated)	·	·	·	0	·	·
COCCNC(=O)C1CCCN(C(=O)c2ccc(C(F)(F)F)nc2C)CC1 (configuration not stated)	·	·	·	-1	·	·
CSc1ccc(CN2CCC(C)(Oc3ccc(-n4ccnc4)cc3)C2)cc1 (configuration not stated)	·	·	·	3	·	·
CCC(C)c1ccccc1NC(=O)c1cc2cccc([N+](=O)[O-])c2[nH]1 (configuration not stated)	-10	0	20	61*	-109	66*
COc1ccc(/C=C/c2ccc3cccc(O)c3n2)cc1Br	18	4	-5	2	10	·
NS(=O)(=O)c1ccc(NC(=S)NCc2ccc(F)cc2)cc1	3	-10	7	-2	10	·
Oc1cccc(C(O)CNCc2ccc(OCc3ccc(Cl)cc3Cl)cc2)c1 (configuration not stated)	-1	6	-64	83*	13	-12	MPTP swell DR=6.7*;MPTP counter DR=43*
O=C(Nc1cccc(Cl)c1)OCCN1CCN(Cc2ccccc2)CCC1=O	8	-16	25	93*	4	89*
NS(=O)(=O)c1ccc(CNC(=S)Nc2ccc(F)c(Cl)c2)cc1	0	10	2	1	11	·
COC(=O)c1ccc(NC(=S)NC2CCCCC2C)cc1 (configuration not stated)	33	2	49	98*	25	94*
CN(C)C(=O)Nc1ccccc1CC[N+](=O)[O-]	8	16	0	-1	1	·
COc1ccc(CN(C)C(=O)C(CCSC)NS(=O)(=O)c2ccc3c(c2)OCCO3)c(OC)c1OC (configuration not stated)	·	·	·	0	·	·
O=S(=O)(O)c1cc(O)c(N=Nc2ccc(O)cc2O)c2ccccc12	·	·	·	19	·	·
Cc1cccc(CN2CCC(n3nccc3NC(=O)CCCc3ccccc3)CC2)c1	·	·	·	2	·	·
CCOC(=O)c1sc2nc(OCc3cccnc3)cc(C)c2c1N	·	·	·	0	·	·
Cc1ccc(CC(=O)Nc2ncc([N+](=O)[O-])s2)cc1	30	-83	46	66*	36	90*
O=S(=O)(c1ccc(F)c(F)c1F)N1CCN(c2ncnc3sccc23)CC1	0	31	12	68*	-7	87*
CC1(C(=O)NCc2ccc3c(c2)OCO3)CCN1C(=O)CCc1ccc(Cl)cc1Cl (configuration not stated)	·	·	·	0	·	·
COC(=O)c1cc(NC(=O)Nc2ccccc2)ccc1Cl	18	2	2	76*	13	83*
O=C1c2ccccc2C2=Nc3ccccc3SC(c3cccc(F)c3)C12 (configuration not stated)	21	42	36	81*	33	66*
COc1ccccc1NC(=S)NNC(=S)Nc1ccc(OC(F)F)cc1	36	-5	19	97*	12	81*
O=C(NCc1ccc(F)cc1)Nc1cccc([N+](=O)[O-])c1	-3	34	15	62*	-1	94*
SMILES	tim10-1 inh	Mdm2-MdmX inh	tim23-1 inh	MPTP block	TIM10 inh	Rh123 counter	others
Cc1csc2c(N3CCN(C(=O)Nc4ccccc4)CC3)ncnc12	-26	6	11	54*	2	24*
C[C@@H]1CCCCO[C@@H](CN(C)CC2CC2)[C@@H](C)CN([C@H](C)CO)C(=O)c2cc(N(C)C)ccc2O1	·	·	·	-3	·	·
Cc1c(C(=O)Nc2nnc(C(F)(F)F)s2)oc2ccccc12	18	-26	15	67*	4	9	MPTP swell DR=6.5*;MPTP counter DR=<2.5*
COc1ccc(S(=O)(=O)NNS(=O)(=O)c2ccc(OC)c(OC)c2)cc1OC	·	·	·	0	·	·
COc1ccccc1NC(=O)c1ccc(C(=O)Nc2ccccc2OC)nc1	-3	26	4	1	-4	·
COc1ccc(OC)c(NC(=O)Nc2nnc([C@H]3C[C@H](O)[C@@H](CO)O3)s2)c1	·	·	·	1	·	·
COc1ccc(C(C)(O)c2nc(-c3ccncc3)cs2)cc1 (configuration not stated)	·	·	·	6	·	·
CCCNC(=O)C1(C)CCCN(Cc2cc(-c3ccccc3)nn2C)C1 (configuration not stated)	·	·	·	0	·	·
Cc1[nH]nc2nc(SCC(=O)NCC3CCCO3)n(-c3ccc(Br)cc3)c(=N)c12 (configuration not stated)	12	28	17	-1	-5	·
C[C@@H](CN1CCC[C@H]1CN1C(N)=NC[C@@H]1Cc1ccccc1)N1C[C@@H](Cc2ccccc2)N(CCc2ccc(Cl)c(Cl)c2)C1=N	-53	13	-175	74*	-28	8
C[C@@H]1CN([C@H](C)CO)S(=O)(=O)c2ccc(C#Cc3cccc(F)c3)cc2O[C@@H]1CN(C)C(=O)CN1CCOCC1	·	·	·	0	·	·
N#Cc1c(-c2ccc(F)cc2)cc(-c2ccccc2)nc1SCC(=O)NCC(=O)O	-4	-14	17	2	9	·
O=C(/C=C/c1cn(CC(O)CN2CCCCCC2)c2ccccc12)c1cccs1 (configuration not stated)	14	44	-7	80*	37	-21
CCCn1c(SCC(=O)Nc2nc3ccccc3s2)nc2c1c(=O)n(C)c(=O)n2C	13	23	7	85*	4	0	MPTP swell DR=19*;MPTP counter DR=14*
Cc1ccc(/C=C/C(=O)Nc2ccc([N+](=O)[O-])cc2)o1	11	11	3	89*	11	75*
NCc1csc(NC(=O)Nc2cccc(Cl)c2)n1	·	·	·	2	·	·
Cc1onc(-c2c(F)cccc2Cl)c1C(=O)Nc1cc(S(=O)(=O)N2CCCCC2)ccc1O	·	·	·	84*	·	84*
COc1cccc(N2C(=O)CC(N3CCN(S(=O)(=O)c4ccccc4[N+](=O)[O-])CC3)C2=O)c1 (configuration not stated)	·	·	·	-2	·	·

Assay outcomes deposited in PubChem BioAssay by Sanford-Burnham Center for Chemical Genomics.
